In the library only some 10% were active in any assay of this set; here they are far more common.
BAZ2B block = qHTS Assay for Inhibitors of BAZ2B; Potency, µM (top dose mostly 114 µM), for inactives: at the highest dose activity change, negative = inhibition, usual class: inhibitors; AlphaScreen BAZ2B-H3K14Ac peptide displacement; Bromodomain adjacent to zinc finger domain protein 2B (Homo sapiens), Q9UIF8; actives 4.4% (n = 360,000); note: % is set by controls: 0 for no effect and ±100 for the full control effect; nearly all actives have a fitted effect of over 60% in size
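Protein-peptide AlphaScreen: BAZ2B 50 nM, b-H3K14Ac 50 nM, 1x PBS pH 7.4 + 0.01% Tween-20. Preincubation 30 min RT; cpd 30 min RT (top 110 uM); beads 20 min RT, light-protected.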
L3MBTL1 inh = qHTS Assay for the Inhibitors of L3MBTL1; AID 485360, 2010; actives 0.66% (n = 230,000); Potency, µM (series often up to 57.1 µM), without a hit: at the highest dose activity, negative = inhibition, usual class: inhibitors; AlphaScreen L3MBTL1–H3K9me1 peptide binding; Lethal(3)malignant brain tumor-like protein 1 (Homo sapiens), Q9Y468; note: % is set by controls: 0 for no effect and ±100 for the full control effect; nearly all actives have a fitted effect of over 60% in size
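AlphaScreen proximity signal between nickel-chelate acceptor and streptavidin donor beads (final 10 ug/mL) reports binding of 50 nM L3MBTL1 to 75 nM biotin-H3 K9me1 peptide; complex incubated with compounds 30 min at room temperature; cefsulodin titration as control.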
G9a block = qHTS Assay for Inhibitors of Histone Lysine Methyltransferase G9a. Potency, µM (series often up to 102 µM), for the others: at the highest dose activity, negative = inhibition, hits mostly inhibitors. AID 504332, 2011. actives 8.8% (n = 350,000). G9a H3K9 monomethylation, AlphaScreen, 2 h; note: % is set by controls: 0 for no effect and ±100 for the full control effect; nearly all actives have a fitted effect of over 75% in size
Target sequence (Q96KQ7 913-1193 limits assumed): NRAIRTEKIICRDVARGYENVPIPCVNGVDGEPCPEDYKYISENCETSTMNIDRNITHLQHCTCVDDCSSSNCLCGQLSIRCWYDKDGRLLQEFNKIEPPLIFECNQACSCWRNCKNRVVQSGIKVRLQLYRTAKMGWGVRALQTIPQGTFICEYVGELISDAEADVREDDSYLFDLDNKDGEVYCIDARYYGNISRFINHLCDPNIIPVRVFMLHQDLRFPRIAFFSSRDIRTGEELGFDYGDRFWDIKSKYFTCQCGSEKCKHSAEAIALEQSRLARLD
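Enzyme 20 nM + cpd, 15 min RT; add b-H3K9 pep 500 nM / SAM 20 uM; 2 h RT; anti-H3K9me1 Ab 0.5 ug/mL + SA donor / anti-rabbit acceptor beads 20 ug/mL each, 10 min; AlphaScreen read.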
JMJD2A Tudor = qHTS Assay for Inhibitors of JMJD2A-Tudor Domain; Lysine-specific demethylase 4A (Homo sapiens), O75164; AlphaScreen JMJD2A-Tudor / H3K4me3 peptide binding; Potency, µM (series often up to 114 µM), for the others: top-dose activity change, negative = inhibition, usual class: inhibitors; actives 4.4% (n = 390,000); AID 504339, 2011; note: % is set by controls: 0 for no effect and ±100 for the full control effect; nearly all actives have a fitted effect of over 50% in size
GLS inh = qHTS for Inhibitors of Glutaminase (GLS); Glutaminase kidney isoform, mitochondrial (Homo sapiens), O94925; Potency, µM (series often up to 45.5 µM), for inactives: at the top dose activity change, negative = inhibition, hits mostly inhibitors; actives 0.21% (n = 410,000); GLS enzymatic activity, qHTS titration; note: % is set by controls: 0 for no effect and ±100 for the full control effect
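Human kidney-isoform GLS in 45 mM KH2PO4 pH 8.2, 0.02% Tween-20, with compound, started with 1mM L-Glutamine (added stock). Glutamate oxidase/HRP/Amplex red coupled fluorescence read at start and after 30 min at RT.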
HP1b binding inh = HTS for Inhibitors of HP1-beta Chromodomain Interactions with Methylated Histone Tails; Chromobox protein homolog 1 (Homo sapiens), P83916; AlphaScreen HP1-beta / biotin-H3K9me3 peptide binding; Potency, µM (series often up to 114 µM), without a hit: top-dose activity change, negative = inhibition, usual class: inhibitors; actives 0.56% (n = 390,000); AID 540317, 2011; note: nearly all actives have a fitted effect of over 70% in size
Target sequence (P83916 whole entry, looked up): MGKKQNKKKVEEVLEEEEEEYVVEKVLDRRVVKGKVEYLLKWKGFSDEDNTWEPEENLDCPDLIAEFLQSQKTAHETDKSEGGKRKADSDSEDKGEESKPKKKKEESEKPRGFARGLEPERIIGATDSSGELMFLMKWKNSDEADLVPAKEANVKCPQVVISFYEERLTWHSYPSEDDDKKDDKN
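AlphaScreen: HP1-beta (50 nM) preformed 30 min with biotin-H3(1-18)K9me3 peptide (50 nM) in PBS pH 7.4, 0.01% Tween-20. Compound added for 30 min at RT, then streptavidin donor/nickel chelate acceptor beads (10 ug/mL) for 30 min.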
* hit, by the source's call; ! = a repeat was not active; [ ] = another dose, or the depositor's remark. Calls come from the whole dose curve; as a rule, active = well fitted curve in the direction sought with a large enough effect; inconclusive = small, poorly fitted or top-dose-only effect, or another doubt; inactive = no such curve, though single readings can be large; an effect the other way counts as inactive or inconclusive. Potency is the fitted concentration of half-maximal effect.

`O=C1CCCc2cc(S(=O)(=O)N3CCCC(C(=O)NCc4ccc(Cl)cc4)C3)ccc2N1` (stereo unspecified) gave BAZ2B block 9%[57.1 µM], G9a block -4%[59 µM], JMJD2A Tudor 6%, GLS inh 0% and HP1b binding inh 35%.
Cc1cc(C)nc(Nc2n[nH]c(-c3ccccc3Br)n2)n1 was read as BAZ2B block -32%, G9a block inconclusive, JMJD2A Tudor -3%, GLS inh 0% and HP1b binding inh 29%.
Screening COc1ccccc1NC(=O)Cn1c(=O)n(-c2cccc(Cl)c2)c(=O)c2c1c1cc(C)ccc1n2C returned BAZ2B block 0%, G9a block -26%[59 µM], JMJD2A Tudor -4%, GLS inh -3% and HP1b binding inh 26%.
Screening Cc1ccc(C(=O)Nc2ncn[nH]2)cc1 returned BAZ2B block 50µM*, L3MBTL1 inh -11%, G9a block inconclusive, JMJD2A Tudor inconclusive, GLS inh -6% and HP1b binding inh 49%.
For O=C(Nc1ccccc1)c1ccc2nc(-c3ccco3)c(-c3ccco3)nc2c1 the results were BAZ2B block -34%, L3MBTL1 inh inconclusive, G9a block inconclusive, JMJD2A Tudor 50µM*, GLS inh -18% and HP1b binding inh inconclusive.
Screening Cc1cc2c(c(=O)n1Cc1ccccn1)C(c1ccc3c(c1)OCO3)C(C#N)=C(N)O2 (stereo unspecified) returned BAZ2B block -18%, L3MBTL1 inh 4%, G9a block 8%[12.7 µM], JMJD2A Tudor -18%, GLS inh 13% and HP1b binding inh 54%.
O=C(Nc1ccc(N2CCOCC2)cc1)c1ccc2nc(-c3ccco3)c(-c3ccco3)nc2c1 was read as BAZ2B block -3%, L3MBTL1 inh -7%, G9a block inconclusive, JMJD2A Tudor -19%, GLS inh 3% and HP1b binding inh 38%.
For COc1cc(OC)c(C2Nc3ccccc3-c3nnc(SCc4ccccc4)nc3O2)cc1OC (stereo unspecified) the results were BAZ2B block -4%, G9a block -31%[59 µM], JMJD2A Tudor -8%, GLS inh 2% and HP1b binding inh 14%.
COc1ccc2[nH]c3c(c2c1)CCN1C(=O)C(CC(=O)NCc2ccc(OC)c(OC)c2)C[C@H](C(=O)N2CCOCC2)[C@@]31CCC1CCCC1 (stereo partly specified) was read as L3MBTL1 inh -5%, JMJD2A Tudor 50µM*, GLS inh 29% and HP1b binding inh 5%.
For COc1cc(/C=N/n2c(-c3n[nH]c4c3CCC4)n[nH]c2=S)ccc1O the results were BAZ2B block -34%, G9a block inconclusive, JMJD2A Tudor 3.2µM*, GLS inh -22% and HP1b binding inh inconclusive.
Screening COc1ccc(N2CCN(CC(=O)c3ccccc3)CC2)cc1 returned BAZ2B block -21%, G9a block 11µM*, JMJD2A Tudor inconclusive, GLS inh inconclusive and HP1b binding inh -2%.
Screening O=C(O)C(Cc1c[nH]c2ccccc12)NS(=O)(=O)c1ccc(Br)cc1 (stereo unspecified) returned BAZ2B block -21%, G9a block inconclusive, JMJD2A Tudor 28µM*, GLS inh 23% and HP1b binding inh inconclusive.
`COc1ccc(NC(=O)CSC2=Nc3ccccc3C3=NC(CCC(=O)NC4CCCCC4)C(=O)N23)cc1Cl` (stereo unspecified) gave BAZ2B block -25%, G9a block 5%[59 µM], JMJD2A Tudor -5%, GLS inh -6% and HP1b binding inh 38%.
O=C(CN1CCSCC1)N/N=C/c1ccccc1F was read as BAZ2B block 50µM*, G9a block 1%[12.7 µM], JMJD2A Tudor 3.2µM*, GLS inh -22% and HP1b binding inh inconclusive.
For CCOc1ccc(NC(=O)Cn2c(=O)cc(C)c3c(C)nn(-c4cccc(Cl)c4C)c32)cc1 the results were BAZ2B block 2%, G9a block 7%[59 µM], JMJD2A Tudor -33%, GLS inh 6% and HP1b binding inh 59%.
Screening Cc1ccccc1C(=O)Nc1nnc(S(=O)(=O)N2CCCCCC2)s1 returned BAZ2B block 22µM*!, L3MBTL1 inh 4%, G9a block 14µM*, JMJD2A Tudor 40µM*!, GLS inh 11% and HP1b binding inh inconclusive.
Cn1c(=O)n(Cc2ccccc2)c(=O)c2c1nc1n2CCCN1Cc1ccccc1 was read as BAZ2B block -12%, G9a block 9%[59 µM], JMJD2A Tudor -14%, GLS inh -8% and HP1b binding inh -9%.
Screening Cc1cc(C)n(-c2nc3ccccc3nc2Nc2ccc(N(C)C)cc2)n1 returned BAZ2B block 3.2µM*, G9a block 1.8µM*, JMJD2A Tudor 11µM*, GLS inh 2% and HP1b binding inh 8.9µM*.
`COc1ccc(C2CC3(CC(C)(C)NC(SC)=N3)Oc3cc(O)cc(C)c32)cc1` (stereo unspecified) gave BAZ2B block 36%, L3MBTL1 inh 16%, G9a block inconclusive, JMJD2A Tudor 79µM*, GLS inh 13% and HP1b binding inh 19%.
For CCc1ccc(CN2CCc3nc(Nc4ccc5c(c4)OCCO5)ncc3C2)cc1 the results were BAZ2B block 14µM*, G9a block 0%[12.7 µM], JMJD2A Tudor 28µM*, GLS inh 9% and HP1b binding inh inconclusive.
Nc1sc(-c2ccccc2)c(Cc2ccccc2)c1C(=O)O was read as G9a block 50µM*, JMJD2A Tudor inconclusive, GLS inh 18% and HP1b binding inh inconclusive.
For Fc1ccc(-c2cc(C(F)(F)F)n3ncnc3n2)cc1 the results were BAZ2B block -24%, G9a block 13µM*, JMJD2A Tudor inconclusive, GLS inh 2% and HP1b binding inh 22%.
Screening Cc1cc(C(=O)OCC(=O)N2CCc3ccccc32)c(C)o1 returned BAZ2B block 10%, G9a block 20%[59 µM], JMJD2A Tudor 11%, GLS inh -1% and HP1b binding inh 18%.
COc1ccccc1-c1nc(NC(C)=O)n[nH]1 was read as BAZ2B block 2%, L3MBTL1 inh 8%, G9a block -50%[59 µM], JMJD2A Tudor -11%, GLS inh 7% and HP1b binding inh 35%.
Screening Nc1nc(Cl)nc2c1ncn2[C@@H]1O[C@H](CO)[C@H](O)C1F (stereo partly specified) returned G9a block 25%[59 µM] and GLS inh -11%.
Cc1cccc(-n2c(CCc3ccccc3)nnc2SCC(=O)c2ccccc2)c1 was read as BAZ2B block -13%, L3MBTL1 inh -6%, G9a block 1.8µM*, JMJD2A Tudor inconclusive, GLS inh 1% and HP1b binding inh 22%.
